# PubChem BioAssay (NCATS)
# Results filed as inconclusive are left out. Entries that show only a call come without a potency. Unmarked numbers belong to inactive results. Active and inactive are the calls of the source. The call rests on the fitted dose curve; in most records, active means well fitted curve in the direction sought with a large enough effect; inconclusive means small, poorly fitted or top-dose-only effect, or another doubt; inactive means no such curve, though single readings can be large; an effect the other way counts as inactive or inconclusive. Square brackets hold non-standard residues; d marks the D form. Peptide text beside a SMILES is read from it. ξ: configuration not given here. ξLac(3-iPr) = CC(C)CC(O)C(=O)O; NMeV = CN[CH](C(=O)O)C(C)C; βAla = NCCC(=O)O
# Columns and labels:
# [1] = target: Cellular tumor antigen p53 (Homo sapiens) (UniProt P04637); assay: Primary qHTS for small molecule compounds that upregulate eGFP-tagged delta133p53alpha (in N-terminal) cells. (AID 2060322); conditions: NCI-H358 eGFP-delta133p53alpha fluorescence, 24 h; activation: stronger effect = higher value; further: nearly all actives have a fitted effect of over 75% in size; further: potency means the concentration at half of the fitted maximal effect;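 on activation: cells pre-induced with doxycycline then dosed without doxycycline; series mostly up to about 56 µM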
# Procedure, shortened: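 NCI-H358 cells pre-induced 24 h with 10 ng/ml doxycycline for eGFP-delta133p53alpha, plated dox-free and exposed 24 h at 37C to titrated compounds. Fixed, Hoechst-stained; gated GFP peak intensity by laser scanning cytometry, normalized to DMSO (0%) and 57.5 uM 5-azacytidine (100%).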
# [2] = target: Aldehyde dehydrogenase, mitochondrial (Homo sapiens) (UniProt P05091); assay: qHTS for Inhibitors of the Aldehyde Dehydrogenase Family (ALDH2) Primary screen (AID 2061308); further: nearly all actives have a fitted effect of over 55% in size
# [3] = target: Retinaldehyde dehydrogenase 3 (Homo sapiens) (UniProt P47895); assay: qHTS for Inhibitors of the Aldehyde Dehydrogenase Family (ALDH1A3) Primary screen (AID 2061315)
# Cellular tumor antigen p53 (Homo sapiens), sequence (P04637 whole entry, looked up): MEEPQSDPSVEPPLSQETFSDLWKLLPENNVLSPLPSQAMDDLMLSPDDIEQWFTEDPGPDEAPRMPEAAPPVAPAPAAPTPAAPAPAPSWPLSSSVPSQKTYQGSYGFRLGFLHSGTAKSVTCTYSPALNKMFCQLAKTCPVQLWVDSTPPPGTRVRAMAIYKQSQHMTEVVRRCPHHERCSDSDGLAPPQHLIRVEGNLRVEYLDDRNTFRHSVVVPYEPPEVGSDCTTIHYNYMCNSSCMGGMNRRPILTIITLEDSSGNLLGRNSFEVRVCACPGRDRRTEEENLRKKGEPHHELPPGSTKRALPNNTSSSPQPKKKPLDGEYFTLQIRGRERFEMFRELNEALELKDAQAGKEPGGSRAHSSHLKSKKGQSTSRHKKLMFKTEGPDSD
SMILES,activation [1] [%],Potency [2],Potency [3],"activity change, negative = inhibition [2]","activity change, negative = inhibition [3]",Potency [1]
CC1(O)CC(O)C2C(C(=O)O)=COC(OC3OC(CO)C(O)C(O)C3OC(=O)/C=C/c3ccc(O)cc3)C21 (centres undefined),-15.3,inactive,inactive,–,–,–
CN1CCc2cc3c(cc2C(=O)Cc2cc4c(cc2C1)OCO4)OCO3,-8.04,inactive,inactive,–,–,–
C[C@@H]1O[C@@H](O[C@H]2[C@H](OC(=O)[C@]34CCC(C)(C)C[C@H]3C3=CCC5[C@@]6(C)CC[C@H](O[C@@H]7O[C@H](C(=O)O)[C@@H](O)[C@H](O)[C@H]7O[C@@H]7O[C@H](CO)[C@H](O)[C@H](O)[C@H]7O)[C@@](C)(C=O)C6CC[C@@]5(C)[C@]3(C)C[C@H]4O)O[C@H](C)[C@H](O[C@@H]3O[C@H](C)[C@H](O)[C@H](O)[C@H]3O)[C@@H]2O)[C@H](O)[C@H](O)[C@H]1O[C@@H]1OC[C@@H](O)[C@H](O[C@@H]2O[C@H](CO)[C@@H](O)[C@H](O)[C@H]2O)[C@H]1O (some centres undefined),-6.87,–,–,-7.78% [at 11.2 µM],-11.5% [at 11.2 µM],–
CC(=O)O[C@H]1[C@H](O)C[C@@]2(C)C(CC[C@]3(C)C2CC=C2C4CC(C)(C)CC[C@]4(C(=O)O)CC[C@]23C)C1(C)C (some centres undefined),-12.5,inactive,inactive,–,–,–
CN1c2c(nc(N)[nH]c2=O)NC[C@@H]1CNc1ccc(C(=O)N[C@@H](CCC(=O)O)C(=O)O)cc1,-8.33,inactive,inactive,–,–,–
CN1CCN(C(=O)c2ccc(Nc3nccc(-c4cccs4)n3)cc2Cl)CC1,–,inactive,inactive,–,–,30.1 µM (active)
C=CC(C)(CC/C=C(\C)C(=O)OC)OC1OC(COC(=O)CC(C)(O)CC(=O)O)C(OC2OC(CO)C(O)C(O)C2O)C(O)C1O (centres undefined),-11.5,inactive,inactive,–,–,–
CC(=O)N[C@H](Cc1c[nH]c2ccccc12)C(=O)OCc1cc(C(F)(F)F)cc(C(F)(F)F)c1,14.3,inactive,inactive,–,–,–
CC(C)=CCC/C(C)=C/CC/C(C)=C/COC1OC(COC2OCC(OC3OCC(O)C(O)C3O)C(O)C2O)C(O)C(OC2OC(C)C(OC3OC(C)C(OC4OCC(OC5OC(C)C(O)C(O)C5O)C(O)C4O)C(O)C3O)C(O)C2O)C1O (centres undefined),4.58,–,–,7.18% [at 11.2 µM],-4.87% [at 11.2 µM],–
C=C(C)C1Cc2c(ccc3c2OCC(c2ccc(O)cc2O)C3)O1 (centres undefined),32.1,inactive,inactive,–,–,–
C=C1CC[C@]2(C(=O)O[C@@H]3O[C@H](CO)[C@@H](O)[C@H](O)[C@H]3O)CC[C@]3(C)C(=CCC4[C@@]5(C)C[C@H](O)[C@@H](O[C@@H]6O[C@H](C(=O)O)[C@@H](O)[C@H](O)[C@H]6O)[C@](C)(C=O)C5CC[C@]43C)C2C1 (some centres undefined),-11.6,inactive,inactive,–,–,–
CCOCc1cc(OC)c(-c2ccc(C[C@H](NC(=O)c3c(F)cccc3F)C(=O)O)cc2)c(OC)c1,-5.67,inactive,inactive,–,–,–
CC(C)CC1OC(=O)C2CCCN2C(=O)CCNC(=O)C(Cc2ccccc2)NC(=O)C(C(C)C)N(C)C(=O)C(C(C)C)N(C)C1=O (centres undefined) (cyclo([ξLac(3-iPr)][NMeV][NMeV]F[βAla]P); configuration not given here),-23.7,inactive,inactive,–,–,–
CCN1CCC[C@@H]1CNC(=O)c1ccc2c(c1)NC(=O)c1cccc(C)c1S2,19.7,inactive,inactive,–,–,–
O=C1NC(Cc2c[nH]c3ccccc23)C(=O)NC1Cc1cnc[nH]1 (centres undefined),-5.36,inactive,inactive,–,–,–
O=C(Nc1cccc2cccnc12)c1ccc(N2C(=O)[C@@H]3C4C=CC(C4)[C@@H]3C2=O)cc1,2.33,inactive,inactive,–,–,–
C=C1CCC[C@]2(C)CC[C@@](O)(C(=C)C(=O)O)C[C@@H]12,24.1,inactive,inactive,–,–,–
CCC(C)/C=C(C)/C=C/C1=CC2=C(Cl)C(=O)C(C)(OC(C)=O)C(=O)C2=CN1C(CC(=O)O)C(=O)O (centres undefined),9.82,inactive,inactive,–,–,–
COc1ccc(C#Cc2ccc(C(=O)N3CCC[C@@H](O)C3)c(F)c2)cc1,-8.04,inactive,inactive,–,–,–
CC1(C)CCCC2(C)C1C(=O)C=C(C(=O)O)C2(O)C(=O)O (centres undefined),41.2,inactive,inactive,–,–,–
C[C@H]1C[C@H]2[C@@H]3CCC4=CC(=O)C=C[C@]4(C)[C@@]3(F)[C@@H](O)C[C@]2(C)[C@@]1(O)C(=O)COP(=O)(O)O,1,inactive,inactive,–,–,–
COc1cc(C(O)C(CO)Oc2ccc(CCCO[C@@H]3O[C@@H](C)[C@H](O)[C@@H](O)[C@H]3O)cc2OC)ccc1O (some centres undefined),-13.4,inactive,inactive,–,–,–
CC1=CCC[C@@H]2[C@](CCc3ccoc3)(C(=O)O)[C@H](C)CC[C@@]12C,-28.2,inactive,inactive,–,–,–
